Results from PubChem BioAssay (NCATS).
Inconclusive results are not listed. Entries that show only a call come without a potency. Values without a mark were called inactive. Activity calls are given as the source filed them. Calls follow the shape of the dose curve; as a rule, active = well fitted inhibition curve with a large enough effect; inconclusive = small, poorly fitted or top-dose-only effect; inactive = flat fitted curve, though single readings scatter.

Legend:
[1] = system: CP194; assay: qHTS profiling for inhibitors of Plasmodium falciparum proliferation (AID 504749); also: nearly all actives have a fitted effect of over 60% in size; details: P. falciparum in erythrocytes, SYBR Green DNA, 72 h; series mostly up to 28.7 µM
Outline: (§1)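 P. falciparum-infected erythrocytes (0.3% parasitemia, 2.5% hematocrit) incubated with compound 72 h at 37 C, 5% CO2. Parasite DNA detected by SYBR Green after lysis, overnight at room temperature; normalised to 0.29 uM artemisinin and DMSO.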

[2] = as above; details: P. falciparum in erythrocytes, SYBR Green DNA, 72 h, at 28.7 µM (top of the series)
Outline: as §1

[3] = system: 3D7; assay: as above; details: P. falciparum in erythrocytes, SYBR Green DNA, 72 h; series mostly up to 28.7 µM
Outline: as §1

[4] = system: 7G8; assay: as above; details: P. falciparum in erythrocytes, SYBR Green DNA, 72 h; series mostly up to 28.7 µM
Outline: as §1

[5] = system: AA1029; assay: as above; details: P. falciparum in erythrocytes, SYBR Green DNA, 72 h; series mostly up to 28.7 µM
Outline: as §1

[6] = system: C2A; assay: as above; details: P. falciparum in erythrocytes, SYBR Green DNA, 72 h; series mostly up to 28.7 µM
Outline: as §1

[7] = system: CP185; assay: as above; details: P. falciparum in erythrocytes, SYBR Green DNA, 72 h; series mostly up to 28.7 µM
Outline: as §1

[8] = system: CP191; assay: as above; details: P. falciparum in erythrocytes, SYBR Green DNA, 72 h; series mostly up to 28.7 µM
Outline: as §1

[9] = system: CP192; assay: as above; details: P. falciparum in erythrocytes, SYBR Green DNA, 72 h; series mostly up to 28.7 µM
Outline: as §1

[10] = system: ATS189; assay: as above; details: P. falciparum in erythrocytes, SYBR Green DNA, 72 h; series mostly up to 28.7 µM
Outline: as §1

[11] = system: ATS95; assay: as above; details: P. falciparum in erythrocytes, SYBR Green DNA, 72 h; series mostly up to 28.7 µM
Outline: as §1

[12] = system: AS120; assay: as above; details: P. falciparum in erythrocytes, SYBR Green DNA, 72 h; series mostly up to 28.7 µM
Outline: as §1
Potency is read from the fitted curve at half-maximal effect.

Row | SMILES | Potency [1] | activity, negative = inhibition ([2]; parasite line B) [%] | Potency [3] | Potency [4] | Potency [5] | Potency [6] | Potency [7] | Potency [8] | Potency [9] | Potency [10] | Potency [11] | activity, negative = inhibition ([2]; parasite line A) [%] | Potency [12]
1 | C/C(=C\C(=O)OCCCCCCCCC(=O)O)C[C@@H]1OC[C@H](C[C@@H]2O[C@H]2[C@@H](C)[C@H](C)O)[C@@H](O)[C@H]1O | 0.135 µM (active) | – | – | – | – | – | – | – | – | – | – | – | –
2 | CC(C)CCCCCCc1ccc(O)cc1 | inactive | -29 | inactive | 8.91 µM (active) | inactive | inactive | inactive | inactive | inactive | – | – | – | –
3 | Cn1c(O)c(N=NC(N)=S)c2ccccc21 | – | – | – | 12.6 µM (active) | – | – | – | – | inactive | – | – | – | –
4 | COc1ccc2nc(NC(=O)Nc3ccccc3)sc2c1 | inactive | 5.72 | – | 10 µM (active) | inactive | inactive | inactive | inactive | inactive | inactive | inactive | – | –
5 | C[C@H](CCC(=O)O)[C@H]1CC[C@H]2[C@@H]3CC[C@@H]4C[C@H](O)CC[C@]4(C)[C@H]3C[C@H](O)[C@]12C | inactive | – | inactive | inactive | inactive | inactive | inactive | inactive | inactive | inactive | inactive | 0.235 | inactive
6 | O=P(O)(O)OP(=O)(O)O | inactive | – | inactive | 10 µM (active) | – | inactive | inactive | inactive | inactive | – | inactive | -13.9 | –
7 | O=C1c2ccccc2CN2C(=O)c3ccccc3CN12 | inactive | – | inactive | inactive | inactive | inactive | inactive | inactive | inactive | inactive | inactive | – | inactive
8 | CC[C@H]1OC(=O)[C@H](C)[C@@H](O[C@H]2C[C@@](C)(OC)[C@@H](O)[C@H](C)O2)C(C)[C@@H](O[C@@H]2O[C@H](C)C[C@H](N(C)C)[C@@H]2O)[C@](C)(OC)C[C@@H](C)C(=O)[C@H](C)[C@@H](O)[C@]1(C)O (some centres not stated) | – | – | – | inactive | inactive | inactive | inactive | – | inactive | inactive | inactive | – | –
9 | CC(=O)c1ccc2c(c1)N(CCCN1CCN(CCO)CC1)c1ccccc1S2 | – | – | – | 7.08 µM (active) | 8.91 µM (active) | – | 10 µM (active) | 11.2 µM (active) | – | – | – | – | –
10 | S=C1SCN(Cc2ccccc2)CN1Cc1ccccc1 | inactive | – | inactive | inactive | inactive | inactive | inactive | inactive | inactive | inactive | inactive | -6.7 | inactive
